Bioassay records from PubChem BioAssay.
Hits are enriched below; roughly 12% of the tested compounds scored in any of these assays.
G9a inh – qHTS Assay for Inhibitors of Histone Lysine Methyltransferase G9a; G9a H3K9 monomethylation, AlphaScreen, 2 h; Potency, µM (titrated, usually from 102 µM), for the others: at the highest dose activity, negative = inhibition, usual class: inhibitors; 350,000 tested, 8.8% active; AID 504332, 2011; further: on the % scale 0 is the no-effect control and ±100 the full control effect; nearly all actives have a fitted effect of over 75% in size
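AlphaScreen detection with an anti-monomethyl H3K9 antibody quantified product after a 2 h room-temperature reaction containing 500 nM biotinylated H3K9 peptide, 20 µM SAM and 20 nM enzyme, which had been preincubated 15 min with compound.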
HP1b chromo inh – HTS for Inhibitors of HP1-beta Chromodomain Interactions with Methylated Histone Tails. AlphaScreen HP1-beta / biotin-H3K9me3 peptide binding. Potency, µM (series often up to 114 µM), inactives show top-dose activity change, negative = inhibition, hits mostly inhibitors. 390,000 tested, 0.56% active. AID 540317, 2011; further: nearly all actives have a fitted effect of over 70% in size
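Compound inhibition of the preformed complex between 50 nM HP1-beta and 50 nM biotinylated H3K9me3 peptide was read by AlphaScreen. Buffer was PBS pH 7.4 with 0.01% Tween-20. Incubations ran 30 min at room temperature, with 10 ug/mL donor/acceptor beads.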
BAZ2B block – qHTS Assay for Inhibitors of BAZ2B | 360,000 tested, 4.4% active | Potency, µM (doses to about 114 µM), for the others: top-dose activity change, negative = inhibition, hits mostly inhibitors | AlphaScreen BAZ2B-H3K14Ac peptide displacement | Bromodomain adjacent to zinc finger domain protein 2B (Homo sapiens), Q9UIF8; further: on the % scale 0 is the no-effect control and ±100 the full control effect; nearly all actives have a fitted effect of over 60% in size
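Multi-concentration screen (max 110 uM) measuring displacement of acetylated histone H3 peptide from BAZ2B by AlphaScreen, using 50 nM protein, 50 nM peptide and 10 ug/mL streptavidin donor plus Ni-chelate acceptor beads.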
PLK1 PBD block – qHTS for Inhibitors of PLK1-PDB (polo-like kinase 1 - polo-box domain): Primary Screen | Serine/threonine-protein kinase PLK1 (Homo sapiens), P53350 | Plk1 PBD binding of FITC phosphopeptide, fluorescence polarization | Potency, µM, for the others: max response, negative = inhibition, usual class: inhibitors | 360,000 tested, 2.8% active; further: series mostly up to about 57 µM; on the % scale 0 is the no-effect control and ±100 the full control effect; nearly all actives have a fitted effect of over 65% in size
Target sequence (P53350 whole entry, looked up, the tested form may be a part): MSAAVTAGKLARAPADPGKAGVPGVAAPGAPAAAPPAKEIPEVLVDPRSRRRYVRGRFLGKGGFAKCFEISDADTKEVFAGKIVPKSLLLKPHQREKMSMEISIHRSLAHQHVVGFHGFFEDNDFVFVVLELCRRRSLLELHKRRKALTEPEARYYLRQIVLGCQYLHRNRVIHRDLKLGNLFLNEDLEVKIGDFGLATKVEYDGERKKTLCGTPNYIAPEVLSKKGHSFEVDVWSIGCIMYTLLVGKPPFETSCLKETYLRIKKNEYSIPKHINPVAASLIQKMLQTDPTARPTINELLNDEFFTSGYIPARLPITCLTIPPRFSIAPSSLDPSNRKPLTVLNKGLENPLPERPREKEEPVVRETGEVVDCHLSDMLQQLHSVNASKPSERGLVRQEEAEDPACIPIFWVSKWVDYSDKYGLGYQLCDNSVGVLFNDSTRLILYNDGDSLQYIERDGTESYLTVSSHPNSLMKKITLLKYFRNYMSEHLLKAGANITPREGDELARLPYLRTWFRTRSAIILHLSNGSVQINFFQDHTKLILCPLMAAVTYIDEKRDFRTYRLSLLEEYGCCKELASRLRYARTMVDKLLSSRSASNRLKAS
Sfp inh – qHTS Assay for Inhibitors of Bacillus subtilis Sfp phosphopantetheinyl transferase (PPTase); Biochemical Sfp PPTase activity, qHTS; Potency, µM, inactives show largest response in the series, negative = inhibition, usual class: inhibitors; 310,000 tested, 3.5% active; AID 1490, 2009;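 further: the enzyme is Sfp with the accession as filed and its product quenches rhodamine fluorescence; 0% = enzyme reaction without inhibitor and -100% = no enzyme wells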
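Fluorescence-quenching assay: 15 nM Sfp-PPTase preincubated 15 min at room temperature with compound, then 5 uM rhodamine-CoA and 12.5 uM BHQ-2-labelled YbbR peptide added. Fluorescence (ex 525/em 598 nm) read at start and after 30 min; difference gives rate.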
JMJD2A Tudor – qHTS Assay for Inhibitors of JMJD2A-Tudor Domain. Lysine-specific demethylase 4A (Homo sapiens), O75164. AlphaScreen JMJD2A-Tudor / H3K4me3 peptide binding. Potency, µM (series often up to 114 µM), for the others: at the highest dose activity change, negative = inhibition, hits mostly inhibitors. 390,000 tested, 4.4% active. AID 504339, 2011; further: on the % scale 0 is the no-effect control and ±100 the full control effect; nearly all actives have a fitted effect of over 50% in size
* hit, by the source's call; ? = inconclusive; · = no result shown; [ ] = remark or other dose. The call rests on the fitted dose curve; in most records, active means well fitted curve in the direction sought with a large enough effect; inconclusive means small, poorly fitted or top-dose-only effect, or another doubt; inactive means no such curve, though single readings can be large; an effect the other way counts as inactive or inconclusive. Potency means the concentration at half of the fitted maximal effect.

SMILES	G9a inh	HP1b chromo inh	BAZ2B block	PLK1 PBD block	Sfp inh	JMJD2A Tudor
CCN(CC(=O)Nc1ccc(NC(C)=O)cc1)C(=O)CCCSc1nc2ccccc2[nH]1	50.1µM*	8.8%	9.1%	-0.6%	·	-10.5%
CC(C)(C)c1ccc(C2=NC(=O)C(CC(=O)O)S2)cc1 (configuration not stated)	50.1µM*	-4.9%	?	26.7µM*	50.1µM*	-21.8%
C#CCOCCOCCOCCNc1nc(N2CCOCC2)nc(N2CCN(C(=O)[C@H](CCCCN)n3cc([C@@H](N)CC(C)C)nn3)CC2)n1	?	47.7%	-36.6%	-16.4%	24.7%	-25.7%
Cc1cc(CC(C)C)n(-c2nc3ccccc3c(=O)n2OCC(N)=O)n1	5.9%	-6.7%	-4.2%	21.2µM*	-6.4%	4.8%[11.4 µM]
CC1=NN(c2ccccc2C(=O)O)C(=O)C1N=Nc1ccccc1 (configuration not stated)	44.7µM*	?	?	?	3.1%	?
COc1ccccc1N1CCN(C2CCN(C(=O)c3ccc(F)cc3)CC2)CC1	10.8%[59 µM]	20.6%	-5.3%	-9.3%	5.9%	-5.0%[57.1 µM]
O=C(c1ccccc1Cl)N1N=C(c2cccs2)CC1c1cccc(O)c1 (configuration not stated)	10.3%	43.7%	-24.8%	2.7%	4.7%	24.1%
Cc1c(Cl)c(C(=O)NNC(=S)Nc2ccccc2)nn1C	3.55µM*	28.6%	7.7%	-7.4%	5.2%	-11.6%
O=C(O)CN1C(=O)/C(=C/c2ccccc2Br)Oc2ccccc21	11.9%	38.8%	12.7%	-9.0%	24.8%	0.0%
Cc1c(NC(=O)/C(C#N)=C/c2ccccc2)c(=O)n(-c2ccccc2)n1C	70.8µM*	13.1%	-9.8%	-6.5%	-4.1%	1.5%
O=C1O/C(=C/Br)CCC1c1cccc2ccccc12 (configuration not stated)	26.7%[59 µM]	·	·	·	·	·
N#Cc1c(NC(=O)c2ccccc2Cl)n(Cc2ccccc2)c2nc3ccccc3nc12	?	88.7%	12.2%	15µM*	-28.1%	16.3%
O=C(O)CCN1Cc2ccccc2C1=O	50.1µM*	5.4%	?	-10.9%	11.2%	?
Fc1ccc(C2c3cccn3CCN2C(=S)Nc2cccc(Br)c2)cc1 (configuration not stated)	70.8µM*	5.2%	-33.1%	-6.6%	5.5%	-20.3%
Cc1[nH]n(-c2ccccc2)c(=O)c1N=Nc1cccc(Cl)c1	·	?	22.4µM*	2.5%	17.2%	?
ON=Cc1cccn1-c1ccccc1	-36.3%[59 µM]	-10.3%	50.1µM*	-2.8%	8.1%	-33.1%
COc1ccc(-c2nc(-c3ccccn3)ncc2S(C)(=O)=O)cc1	-2.4%	34.1%	?	-6.5%	15.6%	-16.2%
COCCn1c(-c2cccs2)csc1=Nc1cccnc1	?	-3.9%	44.7µM*	-20.1%	?	?
CSc1ncccc1C(=O)OCC(=O)c1ccc(Cl)s1	·	·	·	-0.9%	·	·
Cc1ccccc1-n1ncc2c1CC(C)(C)CC2NC(=O)CCCN1CCCC1=O (configuration not stated)	9.8%	6.3%	-12.1%	-5.0%	9.4%	-9.7%
S=C(c1cn(Cc2ccc(Br)cc2)c2ccccc12)N1CCOCC1	?	?	?	29.9µM*	23.3%	25.1µM*
Cc1ccc(N=Nc2c(C)[nH]n(-c3ccccc3)c2=O)cc1Br	3.55µM*	-2.0%	12.6µM*	-2.7%	-0.9%	?
CCOC(=O)c1cc(C#N)c(SCC(=O)OC)[nH]c1=O	·	31.0%	-9.0%	-5.4%	50.1µM*	-5.6%
CCc1ccc(Nc2nnc(SCc3cc(=O)n4ccsc4n3)s2)cc1	2µM*	27.4%	-3.9%	-15.2%	-3.5%	-16.5%
COc1cc(C2Nc3ccccc3-c3nnc(SCc4ccc(Cl)cc4)nc3O2)ccc1OCC(=O)O (configuration not stated)	-6.3%[59 µM]	12.3%	-33.0%	·	·	-22.1%
SMILES	G9a inh	HP1b chromo inh	BAZ2B block	PLK1 PBD block	Sfp inh	JMJD2A Tudor
O=C(CSc1ccccn1)N/N=C/c1ccccc1[N+](=O)[O-]	-37.7%[59 µM]	24.9%	-29.7%	-11.8%	1.8%	18.3%
CN1/C(=C\C(=O)Nc2ccc(Br)cc2)C(C)(C)c2ccccc21	-12.9%[59 µM]	22.7%	?	-9.1%	6.4%	-34.9%
O=C(N/N=C/c1ccccc1Cl)c1nc2ccc([N+](=O)[O-])cc2c(=O)[nH]1	?	-15.9%	-16.8%	23.8µM*	24.4%	25.1µM*
CCOC(=O)c1[nH]c2cc(OC)c(OC)cc2c1NC(=O)CN1CCN(c2ccc(OC)cc2)C(C)C1 (configuration not stated)	22.4µM*	·	44.7µM*	·	7.7%	·
CN(C)CCNC(=O)c1cccc(S(=O)(=O)Nc2ccc(F)cc2)c1	?	21.2%	-24.2%	-4.3%	-0.4%	-16.5%
Cc1ccc([N+](=O)[O-])cc1S(=O)(=O)Nc1ccc(C(=O)N2CCN(C(=O)c3ccco3)CC2)cc1	-11.3%[2.33 µM]	-12.5%	?	-0.4%	·	79.4µM*
CCOC(=O)C1=C(C)N(CC(C)C)C(=O)/C1=C\c1cccs1	·	?	11.2µM*	-4.6%	-15.8%	?
CC(C)Sc1ncc(Cl)c(C(=O)N(Cc2ccc(N(C)C)cc2)C2CCS(=O)(=O)C2)n1 (configuration not stated)	?	?	44.7µM*	·	·	56.2µM*
CC(=O)c1c(C)oc2c1cc(NS(=O)(=O)c1ccc(Cl)c(C)c1)c1ccccc12	-50.2%[59 µM]	20.2%	-12.1%	·	·	-8.7%
Cc1cc2ncn(CC(O)COC3CCCCC3)c2cc1C (configuration not stated)	6.4%[59 µM]	38.8%	·	0.2%	11.0%	-12.4%
COc1ccccc1CN(C)C(=O)C(NC(=O)Cc1cccc2ccccc12)C(C)C (configuration not stated)	7.94µM*	9.3%[57 µM]	-9.1%	26.7µM*	10.2%	-27.7%
CC(=O)NC(=S)NNC(=O)COc1ccc([N+](=O)[O-])cc1	8.91µM*	-1.3%	8.3%	21.2µM*	-18.4%	-18.0%[11.4 µM]
O=C(NCc1ccc(F)cc1)n1cc(P(=S)(c2ccccc2)c2ccccc2)c2ccccc21	·	·	·	·	·	-17.0%
